From PubChem BioAssay (NCATS)
Records with an inconclusive call do not appear. A number with no mark means an inactive call. Activity calls are given as the source filed them. Calls come from the whole dose curve; as a rule, active = well fitted inhibition curve with a large enough effect; inconclusive = small, poorly fitted or top-dose-only effect; inactive = no such curve, though single readings can be large or run the other way. Peptide text beside a SMILES is read from it.

assay: S16 Schwann cell PMP22 intronic element firefly luciferase assay (AID 624032); conditions: S16 rat Schwann cells, PMP22 element FLuc, 24 h; series mostly up to 57.5 µM; activity change, negative = inhibition: at the top concentration; note: nearly all actives have a fitted effect of over 30% in size
Text: Charcot-Marie-Tooth-Association [CMTA]
National Center for Advancing Translational Sciences [NCATS]
Charcot-Marie-Tooth (CMT) disease was first characterized by Jean-Martin Charcot and Pierre Marie in France and, independently, by Howard Henry Tooth in England in 1886. CMT is one of the most common inherited neurological diseases, affecting approximately 1 in 2,500 Americans. […] The most prevalent type of CMT is known as CMT1A and caused by a duplication of the PMP22 gene which leads to over-expression of this protein. PMP22 is a glycosylated intrinsic membrane protein accounting for 2-5% of the myelin protein content, and its over-expression results in demyelination and subsequently axonal loss.
A pair of cellular transcription-based assays was developed in the S16 rat Schwann cell lines (Hai, M., et al., 2002) stably transfected with orthogonal reporters - firefly luciferase (Fluc) and beta-lactamase (beta-Lac) - whose expression is driven by an intronic regulatory element of the PMP22 gene (Jones, E.A., et al., 2011) to recapitulate endogenous expression of PMP22. The current assay employs Fluc to report on PMP22 expression. A comprehensive library of approved drugs, the NCGC Pharmaceutical Collection (Huang, R., et al., 2011), was screened in the cross-validating platform of the orthogonal reporter assays to identify drug modulators inhibitory towards PMP22 expression.
A set of counter-screens was devised to address non-specific activity of the library. An ATP-dependent CellTiter-Glo assay (developed by Promega Corp) was utilized to control cell viability. In addition, biochemical Fluc enzyme assay was performed to assess direct inhibition of the Fluc enzymatic activity.
Hai, M., Muja, N., DeVries, G.H., Quarles, R.H. and Patel, P.I. Comparative analysis of Schwann cell lines as model systems for myelin gene transcription studies. J Neurosci Res, 2002. 69(4): pp 497-508
Huang, R., Southall, N., Wang, Y., Yasgar A., Shinn P., Jadhav, A. , Nguyen, D.-T. and Austin, C.P., The NCGC pharmaceutical collection: a comprehensive resource of clinically approved drugs enabling repurposing and chemical genomics. Sci Transl Med, 2011. 3(80): p. 80ps16.
S16 Schwann cell PMP22 intronic element firefly luciferase assay
The FLuc-expressing S16 cells were seeded in white solid 1536-well plates at between 500-750 cells/4uL in DMEM medium containing 10% FBS, w/o phenol red. After overnight incubation at 37 degree Celsius/5% C02, 23 nL of compounds or DMSO were delivered to each well using a pin tool, followed by 24h-incubation at 37 degree Celsius/5% C02. Then 4 uL ONE-Glo luminescent substrate mix (Promega) was added to each well. Luminescence was measured on a ViewLux plate reader (Perkin Elmer). The % activity was determined by normalizing to the average readings of PTC124 (a positive control) - treated cells relative to DMSO-treated cells (0% Activity). The concentration-effect curves were then classified based on curve quality (r2), response magnitude and degree of measured activity.
Potency is the fitted concentration of half-maximal effect.

Structure (SMILES) | activity change, negative = inhibition | Potency
CCC(=O)NCCC1CCc2ccc3c(c21)CCO3 (stereo not given) | -17.2% | –
COc1ccc2c3c1O[C@H]1C[C@@H](O)C=C[C@@]31CCN(C)C2 | 9.75% | –
COC(=O)[C@H]1[C@H]2C[C@@H]3c4[nH]c5ccccc5c4CCN3C[C@H]2C[C@@H](OC(=O)c2cc(OC)c(OC)c(OC)c2)[C@@H]1OC | – | 0.907 µM (active)
Cc1ccccc1OCC(O)CNCCOc1ccc(C(N)=O)cc1 (stereo not given) | 22.9% | –
CC(C(=O)O)c1ccc(N2Cc3ccccc3C2=O)cc1 (stereo not given) | -95.3% | –
CO[C@H](C(=O)[C@@H](O)[C@@H](C)O)C1Cc2cc3cc(O[C@H]4C[C@@H](O[C@H]5C[C@@H](O)[C@H](O)[C@@H](C)O5)[C@@H](O)[C@@H](C)O4)c(C)c(O)c3c(O)c2C(=O)[C@H]1O[C@H]1C[C@@H](O[C@H]2C[C@@H](O[C@H]3C[C@](C)(O)[C@H](O)[C@@H](C)O3)[C@H](O)[C@@H](C)O2)[C@H](O)[C@@H](C)O1 (stereo not given in full) | 8.82% | –
COCC(=O)Nc1cc(Sc2ccccc2)ccc1N=C(NC(=O)OC)NC(=O)OC | 14.9% | –
NC1C2CN(c3nc4c(cc3F)c(=O)c(C(=O)O)cn4-c3ccc(F)cc3F)CC12 (stereo not given) | 44.3% | –
COC(F)(F)C(Cl)Cl | 13.1% | –
CC(=O)Oc1c(C)cc(OCC(O)CNC(C)C)c(C)c1C (stereo not given) | 49.8% | –
CCCCC(=O)O[C@]1(C(=O)CO)[C@H](C)C[C@H]2[C@@H]3CCC4=CC(=O)C=C[C@]4(C)[C@@]3(F)[C@@H](O)C[C@@]21C | -7.27% | –
CCCCCCCCCCCC[n+]1ccc2ccccc2c1 | – | 0.907 µM (active)
COC(C(=O)C(O)C(C)O)C1Cc2cc3cc(OC4CC(OC5CC(O)C(O)C(C)O5)C(O)C(C)O4)c(C)c(O)c3c(O)c2C(=O)C1OC1CC(OC2CC(OC3CC(C)(O)C(O)C(C)O3)C(O)C(C)O2)C(O)C(C)O1 (stereo not given) | 37.9% | –
CCCCCCCCCCCCCCCC(=O)OCC(COC(=O)CCCCCCCCCCCCCCC)OC(=O)CCCCCCCCCCCCCCC | 43.7% | –
Cc1c(C)c2c(c(C)c1O)CC[C@@](C)(CCC[C@@H](C)CCC[C@@H](C)CCCC(C)C)O2 | 6.63% | –
O=C(O)CN(CCN(CC(=O)O)CC(=O)O)CC(=O)O | -7.12% | –
COC(=O)C1=C(C#N)NC(C)=C(C(=O)OC(C)C)C1c1cccc([N+](=O)[O-])c1 (stereo not given) | – | 16.1 µM (active)
CN(C)CCCN1c2ccccc2C(C)(C)c2ccccc21 | -7.48% | –
CC(C)=O | -11.7% | –
CCCCCCCCCCCCCC[n+]1ccc(C)cc1 | – | 2.56 µM (active)

Structure (SMILES) | activity change, negative = inhibition | Potency
CC[C@@]1(O)C(=O)OCc2c1cc1n(c2=O)Cc2cc3c([N+](=O)[O-])cccc3nc2-1 | – | 0.203 µM (active)
CC(NNC(=O)c1ccccc1)c1ccccc1 (stereo not given) | 109% | –
O=CCCCC=O | -16.2% | –
Oc1cc(O)c2c(c1)OC(c1ccc(O)c(O)c1)C(O)C2 (stereo not given) | -9.35% | –
C[C@H]1C[C@H]2[C@@H]3CCC4=CC(=O)C=C[C@]4(C)[C@@]3(F)[C@@H](O)C[C@]2(C)[C@@]1(O)C(=O)CO | -0.0785% | –
O=C(Nc1ccc(Br)cc1)c1cc(Br)c(Br)s1 | 105% | –
CCCC(=O)O[C@]1(C(=O)CCl)[C@H](C)C[C@@H]2[C@H]3CCC4=CC(=O)C=C[C@]4(C)[C@@]3(F)C(=O)C[C@@]21C | 1.02% | –
O=C1CSC2(CCN(CCCN3c4ccccc4Sc4ccc(Cl)cc43)CC2)N1 | – | 32.2 µM (active)
CC(=O)N[C@@H](CC(=O)O)C(=O)N[C@@H](CCC(=O)O)C(=O)O (Ac-Asp-Glu-OH) | 7.68% | –
CCCCCCOc1ccc(C(=N)N(CCCC)CCCC)c2ccccc12 | – | 22.8 µM (active)
CCCCC(CC)COC(=O)CC(C(=O)OCC(CC)CCCC)S(=O)(=O)O (stereo not given) | 13.7% | –
CCCCCCCC(=O)O | 0.981% | –
CCCCC/C=C\C/C=C\CCCCCCCC(=O)O | -10% | –
CC1=C(/C=C/C(C)=C/C=C/C(C)=C/C=C/C=C(C)/C=C/C=C(C)/C=C/C2=C(C)C(=O)CCC2(C)C)C(C)(C)CCC1=O | -18% | –
O=S(=O)(O)O | 1.73% | –
Cc1c(C)c2c(c(C)c1O)CC[C@@](C)(CCC[C@H](C)CCC[C@H](C)CCCC(C)C)O2 | 1.31% | –
CC1(C)C(C=C(Cl)Cl)C1C(=O)OCc1cccc(Oc2ccccc2)c1 (stereo not given) | 6.25% | –
CC(=O)Oc1cc(C)c(OC(C)=O)c2ccccc12 | – | 28.7 µM (active)
C#C[C@]1(O)CC[C@H]2[C@@H]3CCC4=CCCC[C@@H]4[C@H]3C(=C)C[C@@]21CC | -54.6% | –
C#CCOc1ccc2c(C)cc(=O)oc2c1 | 44.2% | –
